From PubChem BioAssay AID778 (Sanford-Burnham Center for Chemical Genomics, 2007)
Hit rate of the full screen: of about 96,000 compounds, about 20,000 (21%) were called active. Only a sample is shown. Unmarked numbers belong to inactive results.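 Rule for the calls: active = CYP2C19 inhibition above a set limit at 5 µM in the primary screen (cut at about 50% in these data); inactive = the rest.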

biological target: Cytochrome P450 2C19 (Homo sapiens) (UniProt P33261); experiment: blockers of cytochrome P450 2C19 activity – biochemical, luminescence, ADME assay, primary screen (AID 778); settings: CYP2C19 Supersomes, luciferin-H EGE luminescence, 30 min; at 5 µM; stronger effect = higher value;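 note: plate controls were negative control wells for no effect and 2.5 mM tranylcypromine positive control for full effect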
Sequence (P33261 whole entry, looked up): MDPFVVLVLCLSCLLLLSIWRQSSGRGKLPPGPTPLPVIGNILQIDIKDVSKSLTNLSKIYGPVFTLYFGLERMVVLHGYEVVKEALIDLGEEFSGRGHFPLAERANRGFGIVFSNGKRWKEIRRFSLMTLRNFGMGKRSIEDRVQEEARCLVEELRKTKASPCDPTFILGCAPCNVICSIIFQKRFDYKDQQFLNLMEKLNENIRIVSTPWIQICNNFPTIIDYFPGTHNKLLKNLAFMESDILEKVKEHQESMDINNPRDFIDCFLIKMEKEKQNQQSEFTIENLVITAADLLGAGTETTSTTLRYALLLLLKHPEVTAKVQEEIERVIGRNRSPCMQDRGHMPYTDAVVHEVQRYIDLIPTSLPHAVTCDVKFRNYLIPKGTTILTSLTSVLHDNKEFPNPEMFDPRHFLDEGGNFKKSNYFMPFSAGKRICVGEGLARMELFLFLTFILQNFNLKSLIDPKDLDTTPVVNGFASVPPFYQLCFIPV

| Structure (SMILES) | inhibition |
| --- | --- |
| CCC/C(=N\O)c1c[nH]c2ccccc12 | 72.6% (active) |
| CN1CCC(N(C)Cc2cccnc2)CC1 | -0.7% |
| CC12CN3CC(C)(CN(C1)C3c1cccs1)C2 (stereo not drawn) | 7.6% |
| COC(=O)N(c1ccc(OC)cc1)P1(=S)OCCC(C)O1 (stereo not drawn) | 21.5% |
| OC(CNC1CCCCC1)c1ccccc1 (stereo not drawn) | 58.5% (active) |
| Fc1ccc(N2CCN(Cc3ccc4c(c3)OCO4)CC2)cc1 | 22.5% |
| CCCC(C)n1[nH]c(=O)c2c1NC(=O)CSC2c1ccc(OC)c(OC)c1 (stereo not drawn) | 7.2% |
| CC(=O)N(C1=NCCCS1)c1ccccc1F | 7.3% |
| CC[N+](CC)(CC)CCCCCCCCCC[N+](CC)(CC)CC | 14.9% |
| O=C1/C(=C\c2ccc3c(c2)OCO3)N2CCC1CC2 | 40% |
| CN1CCN(Cc2ccccc2C(F)(F)F)CC1 | 7.9% |
| CC(=O)NC(=O)NC(C)Cc1ccccc1 (stereo not drawn) | -11.6% |
| CCOc1ccc(C2SCC(=O)Nc3c2c(C)nn3C2CCOC(C)(C)C2)cc1 (stereo not drawn) | 7% |
| Fc1cccc(F)c1CN1CCN(Cc2c(F)cccc2F)CC1 | 94.4% (active) |
| O=C(O)C1CSC(c2cccnc2)N1 (stereo not drawn) | -10.8% |
| CCN1c2nc3c(C)cccn3c(=O)c2CC2(C(=O)N(C)C(=O)N(C)C2=O)C1C (stereo not drawn) | -11.5% |
| O=C(c1cc(-c2ccncc2)nc2ccccc12)N1CCC2(CC1)OCCO2 | 35.1% |
| Cc1cccc(N2C(=O)NC(=O)/C(=C\c3cnn(-c4ccccc4)c3)C2=O)c1 | -9.4% |
| CC(C)(C)c1ccc(CN2C(=O)CN=C(c3ccccc3)c3ccccc32)cc1 | 16.5% |
| Cn1c(C(=O)N2CCC(C(=O)N3CCC4(CC3)OCCO4)CC2)cc2sccc21 | 7.5% |

| Structure (SMILES) | inhibition |
| --- | --- |
| O=C(C1CC(=O)N(C2CCCC2)C1)N1CCC2(CC1)OCCO2 (stereo not drawn) | 10.5% |
| c1ccc(C2NCc3ccccc3-n3cccc32)cc1 (stereo not drawn) | 33% |
| CN1CCN(C(=O)COc2ccc(C(C)(C)C)cc2Br)CC1 | 66.5% (active) |
| O=C(c1cc(S(=O)(=O)N2CCOCC2)ccc1F)N1CCC2(CC1)OCCO2 | -8% |
| CC(C)c1ccc(O)c(CN2CCN(c3ccccc3)CC2)c1 | 19.8% |
| NC(=O)Nc1cccc(C(F)(F)F)c1 | 26.2% |
| CCOc1ccc(CN(CCCl)CCCl)cc1C(=O)OC | 63.9% (active) |
| O=C(CCN1CCCCC1)NCC(=O)Nc1ccc(Br)cc1C(=O)c1ccccc1 | -17.3% |
| CNP1(NC)=Nc2nn(-c3ccccc3)c(N)c2C(c2ccccc2)=N1 | -1.8% |
| Cc1cc(OCc2cc(C(=O)O)oc2C)c2c3c(c(=O)oc2c1)CCCC3 | -33% |
| c1ccc2sc(C3CCCNC3)nc2c1 (stereo not drawn) | -18.4% |
| CC(=NCC1CCCO1)c1c(O)n(-c2ccccc2)c(=O)[nH]c1=O (stereo not drawn) | 22.9% |
| COc1ccc(C(=O)C2CN(C)CC2C(=O)c2ccc(OC)cc2)cc1 (stereo not drawn) | 8.9% |
| CCOC(=O)c1c(-c2ccccc2)oc2ccc(OC(=O)N(C)C)cc12 | 60.7% (active) |
| Nc1ccc(C(=O)N/N=C2/CN3CCC2CC3)cc1 | 15.9% |
| CN1C2C=C(N(C(=O)c3ccc(Cl)cc3)c3ccccc3)CC1CC2 (stereo not drawn) | 19.9% |
| CCc1nc2ccccc2c(=O)n1-c1cccc(OC)c1 | 33.5% |
| Cc1ccc(N(C)C(=O)Oc2cccc3ccc(C)nc23)cc1 | 55.4% (active) |
| CC(=NC1CCN(Cc2ccccc2)CC1)c1c(O)n(C)c(=O)n(C)c1=O | 8.1% |
| c1cncc(CNC2=NCCC2)c1 | -16.9% |

| Structure (SMILES) | inhibition |
| --- | --- |
| C[N+]12CN3CN(CN(C3)C1)C2 | -6.5% |
| CCCCCCN=C(CC)c1c(O)n(CCCC)c(=O)[nH]c1=O | 73.6% (active) |
| CCC(=NCCCO)c1c(O)n(-c2ccc(OC)cc2)c(=O)[nH]c1=O | -9.4% |
| Cc1cc(C)cc(NC(=S)NC2CC3CCCC(C2)N3Cc2cccs2)c1 (stereo not drawn) | 22.1% |
| CCOC(=O)c1c(N)n(Cc2ccccc2)c2nc3ccccc3nc12 | -1% |
| CC(=O)c1c(O)n(C2CCCCCC2)c(=O)[nH]c1=O | 27% |
| Cn1c(O)c(C=NCCCC(=O)O)c(=O)n(C)c1=O | -13.4% |
| N#Cc1ccc(Cn2cc(C(=O)c3ccco3)c3ccccc32)cc1 | 9.2% |
| O=c1c2ccccc2nc(-c2ccco2)n1-c1ccc(Br)cn1 | -3.5% |
| CCN1CCN(C(=O)Cc2coc3cc(C)cc(C)c23)CC1 | 89.1% (active) |
| CCCCCn1c(=O)c(C(=O)Nc2c(C)n(C)n(-c3ccccc3)c2=O)c(O)c2ccccc21 | 1.4% |
| COc1ccc(-c2nc(CS(=O)CC(=O)N3CCC4(CC3)OCCO4)c(C)o2)cc1 (stereo not drawn) | 13.3% |
| CCCCn1c(O)c(C(CC)=NCc2ccco2)c(=O)[nH]c1=O | 29.9% |
| Cc1ccc(Cn2nnnc2CN2CCC(n3nnc4ccccc43)CC2)cc1 | 87.4% (active) |
| N[C@@H](Cc1c[nH]c2ccccc12)c1nnc(SCc2c(F)cccc2Cl)o1 | 74.1% (active) |
| C/C(CCc1c[nH]c2ccccc12)=N\O | 12% |
| CC(C)c1ccc(OCC(=O)N2CCN(C)CC2)c(Br)c1 | 76% (active) |
| CCOC(=O)c1c(C)c(C(=O)N2CCC3(CC2)OCCO3)c(C)n1CC | 49.7% |
